Assay results reported in ChEMBL document CHEMBL3988442, “University of Dundee, Small-Polar-MMV Screening Library” (2021).
Out of some 48,000 compounds screened, about 13,000 (27%) showed an effect of 50% or more. The list shows a part of the results.

Tested on: Wolbachia pipientis
Assay: Anti-Wolbachia Cell-Based Screen
Type: functional
Set-up: scale not given: in the data most compounds retested in dose-response had high values
Details: 5 µM

| Compound | Percent Effect [%] |
| --- | --- |
| COCCN1C[C@@H]2CN(c3cnccn3)C[C@@H]2C1=O | -23.71 |
| Cc1nc(CNCc2ccc(N3CCC(CO)CC3)nc2)cs1 | -0.2455 |
| CCc1noc(C)c1C(=O)NCCCC(CC)(CC)C1OCCO1 | -8.501 |
| COC(=O)C1CCN(c2cncc(-n3nc(C)cc3C)n2)CC1 | -8.177 |
| CN(C)S(=O)(=O)N1CCC(c2cccc(Cc3ccccc3Cl)n2)CC1 | 111.4 |
| COc1cccc2c1OCC(NCc1cnn(-c3ccccc3F)c1)C2 (configuration not stated) | -11.75 |
| COC(=O)c1cccc(C2CNCCN2C)c1 (configuration not stated) | 77.97 |
| O=S(=O)(c1cc(F)ccc1F)N1CCCC1c1ccco1 (configuration not stated) | 90.48 |
| O=C(CNc1cccc2c1CCCC2)Nc1ccccc1Br | 7.656 |
| CN(CC1(O)CCCN(c2ccccn2)C1)C(=O)Cc1ccsc1 (configuration not stated) | -7.252 |
| CS(=O)(=O)c1ccc(CNC[C@H]2COCc3nc4cccnc4n32)cc1 | -5.618 |
| O=C(Nc1nnn[nH]1)c1ccc(-n2cccc2)c(F)c1 | -12.4 |
| O=C(O)C(F)(F)F.O=C(c1ccoc1)N1C[C@@H]2OCCN(c3ncccn3)[C@@H]2C1 | 85.6 |
| CCc1nc(C(=O)N2CCN(CCc3ccc(OC)cc3)CC2)c[nH]1 | -9.12 |
| O=C1NCCCCC1NC(=O)N1CCc2ccccc21 (configuration not stated) | -9.694 |
| CN1CCO[C@@H]2CN(C(=O)Cc3cccs3)CC[C@@H]2C1.O=C(O)C(F)(F)F | 104.2 |
| CCOCc1nc2c(c(N(C)Cc3nonc3C)n1)CCNCC2 | 2.534 |
| COCCN1CCc2cc(C(=O)NCC3CC3)c(NC(C)C)nc2CC1.O=C(O)C(F)(F)F.O=C(O)C(F)(F)F | -15.94 |
| Cc1ccc2oc(=O)n(CCC(=O)N3CCCC4(CNC(=O)O4)C3)c2c1 (configuration not stated) | -2.854 |
| COCCN1CCC2(CC1)CC(NCc1ccc(C)s1)c1ccccc12.O=C(O)C(F)(F)F.O=C(O)C(F)(F)F (configuration not stated) | 109.1 |
| Cc1noc(C)c1-c1cc(CC2CCN(C(=O)c3cc[nH]n3)C2)ncn1 (configuration not stated) | 98.42 |
| Cc1nccc(CN2CC[C@@]3(CCCN3Cc3ccccc3)[C@@H](O)C2)n1 | 93.51 |
| COc1ccc(Br)cc1CCC(=O)N1CCCC1 | -8.693 |
| O=C(Nc1cccnc1)c1noc2c1CN(S(=O)(=O)C1CC1)CC2 | 3.652 |
| COc1cc(C(=O)N(Cc2cnn(C)c2)C(C)C)ccc1C | 113.7 |
| CC(C)Cc1ncc2c(n1)CN(c1nccc(N(C)C)n1)C2 | -11.83 |

| Compound | Percent Effect [%] |
| --- | --- |
| Cc1cccc(-c2c[nH]c(C3CCCN3)n2)c1.Cl.Cl (configuration not stated) | -28.51 |
| Cc1cnc(N2C[C@@H]3CN(Cc4ccco4)CCC[C@]3(C(=O)O)C2)nc1.O=C(O)C(F)(F)F | 5.679 |
| COCCn1ccc2c(NC(=O)c3n[nH]c4c3CCCC4)cccc21 | 111.2 |
| CN(c1ccc(C#N)cn1)C1CCCN(Cc2noc(C3CC3)n2)C1 (configuration not stated) | 3.102 |
| O=C(c1nc(Cc2c[nH]c3ccccc23)no1)N1CCCCC1 | 107.9 |
| CS(=O)(=O)NCc1cc(-c2cc(F)cc(F)c2)nc(N2CCOCC2)n1 | 112.2 |
| CCCN(CCC)S(=O)(=O)c1cc(NC(C)=O)ccc1C | 31.01 |
| Cc1ccc(NC(=O)CNc2cccc3c2CCCC3)c(Br)c1 | 9.995 |
| c1ccc(-c2nnc(N3CCCC4(CCOC4)C3)s2)cc1 (configuration not stated) | 56.2 |
| O=C(O)CCn1ccc2c(nnc3c(-c4ccc(F)cc4)cnn32)c1=O | 102.5 |
| CCN1CC(=O)NCC12CCN(C(=O)c1ccco1)C2.O=C(O)C(F)(F)F (configuration not stated) | -12.24 |
| NC(=O)c1ccc(N2CCCCC2)c(NC(=O)c2cc(Br)ccc2F)c1 | 10.52 |
| CC1(C)COCCN1C(=O)CCc1nc(-c2ccncc2)no1 | 14.72 |
| CC(=O)N1CCCN(Cc2nnc(C(C)(C)C)o2)CC1 | -4.735 |
| CC(C)N(C)C(=O)C1=NOC2(CCN(C(=O)c3ccncc3)C2)C1 (configuration not stated) | 5.935 |
| O=C1O[C@@H]2CN(c3cnccn3)C[C@@H]2N1CCCc1ccc(F)cc1 | 20.37 |
| Cc1noc([C@@H]2C[C@@H]3CCN(CC4CCOCC4)C[C@H]3O2)n1.O=C(O)C(F)(F)F | 8.264 |
| CCC/C=C/c1ccc(CN2CCCC2)cn1 | -3.861 |
| Cn1cc(C(=O)N2CC[C@@]3(O)CCN(C(=O)C4CCCC4)C[C@H]3C2)cn1 | 2.716 |
| c1cc(CNCc2ccnc(N3CCCC3)c2)c2c(c1)OCO2 | -29.77 |
| Cc1cc(CN(C)c2nc(-c3ccccn3)nc3c2CCNCC3)n[nH]1 | -2.668 |
| Cc1cnn(CC(C)NCC(=O)NCCc2cccs2)c1 (configuration not stated) | -55.8 |
| CC(C)Cc1cc(C(=O)N2CCC(Oc3cccnc3)CC2)n(C)n1 | -0.7222 |
| CN1CCC(N(Cc2ccco2)S(=O)(=O)c2cc(Br)ccc2Br)CC1 | 17.1 |
| CCC(=O)c1ccc(OCC(=O)NC(C)c2nnn[nH]2)cc1 (configuration not stated) | -5.336 |
| CN(CC(O)CO)c1nc(-c2cccnc2)nc2c1CCNC2 (configuration not stated) | 5.807 |

| Compound | Percent Effect [%] |
| --- | --- |
| CCOc1cc(Cl)c(CN2CCC3(CCCNC3=O)C2)cc1OC (configuration not stated) | 104.3 |
| O=C(O)C(F)(F)F.O=C(c1cccs1)N1CCC[C@]2(C[C@@H](OCc3ccncc3)CO2)C1 | -0.9808 |
| O=C(NC1CCN(c2ccc(-c3ccccc3F)nn2)C1)c1cc[nH]n1 (configuration not stated) | 3.887 |
| Cc1noc([C@H]2C[C@H]3OCC[C@H]3N(S(C)(=O)=O)C2)n1 | 101.7 |
| CN(C)c1nc2c(c(=O)[nH]1)CCN(C(=O)c1cccc3nccnc13)C2 | 3.463 |
| c1cc(CN2CCCCC2)cc(NCc2cc[nH]n2)c1 | 0.9619 |
| COc1cccc(OCC(=O)NS(=O)(=O)c2ccc(Br)s2)c1 | 93.04 |
| CC(=O)N1CCC(C(=O)N(C)[C@@H]2CCC[C@@H](N3CCCC3)[C@@H]2O)CC1 | -16.02 |
| Cc1ncccc1NC(=O)[C@H]1C[C@@H]2CCN(Cc3ccsc3)C[C@H]2O1.O=C(O)C(F)(F)F.O=C(O)C(F)(F)F | -7.023 |
| Cc1cc(-c2nn3c(C4CCC4)nnc3s2)on1 | 155.9 |
| CCC(OC)C(=O)NCc1cc2n(n1)CCCN(C1CCCCC1)C2 (configuration not stated) | 113.3 |
| N#CC1(NC(=O)c2nccc3ccccc23)CCC2(CC1)OCCO2 | 0.4939 |
| CC(C)c1ncc2c(n1)CN(Cc1ccc3c(c1)OCCO3)CC2 | -34.65 |
| FC(F)(F)c1cc(C2CCNCC2)nc(-c2ccsc2)n1 | 147.1 |
| O=C(c1cnns1)N1CCN(Cc2ccc(F)cc2Cl)CC1 | 11.32 |
| Cc1nc(C2CCCN(C(=O)CCCn3cccn3)C2)sc1C (configuration not stated) | 112.1 |
| COc1ccccc1C(C(=O)O)N1CCCN(C2CCCC2)CC1 (configuration not stated) | -24.96 |
| O=C(O)c1c(-c2ccncc2)ncc2c1CCN(Cc1ccco1)C2 | 103.7 |
| CCOc1cccc(C(C)NC(=O)N2CCC(C(N)=O)CC2)c1 (configuration not stated) | -12.9 |
| Cc1cc(CNS(C)(=O)=O)ccc1N(C)C | 110.2 |
| Cc1cccnc1CNc1cc(N2CCCC2CO)ncn1 (configuration not stated) | -0.7119 |
| CS(=O)(=O)N1C[C@H]2CNC[C@@]2(C(=O)NCCOc2ccccc2)C1 | -7.447 |
| Cn1ccc(CN2CCC(CC(=O)N3CCCC3)CC2)cc1=O | 63.9 |
| CCCS(=O)(=O)N1C[C@@H]2COC[C@]2(CN2CCOCC2)C1.O=C(O)C(F)(F)F | -7.734 |
| CS(=O)(=O)NCc1ccc(NC(=O)CC2=CCCCC2)cc1 | 0.7476 |
| Cc1cc(SC(C)(C)C)ccc1NC(C)C(=O)NC(N)=O (configuration not stated) | 0.5682 |

| Compound | Percent Effect [%] |
| --- | --- |
| NC(=O)CN1CCC(NC2CSCCc3ccccc32)CC1 (configuration not stated) | -6.664 |
| Cc1nc(CN2CC[C@@H](OCC3CC3)[C@@H]2Cc2cccnc2)cs1.O=C(O)C(F)(F)F.O=C(O)C(F)(F)F | 96.59 |
| Cc1cccc(-c2nccn2-c2cccc(CC(=O)O)c2)n1 | -5.138 |
| COC(=O)c1cc2n(n1)CCN(C(=O)c1csc(CN(C)C)n1)C2 | 85.52 |
| CCC(c1nc(C(C)C)nn1-c1ccccn1)n1cccn1 (configuration not stated) | 8.011 |
| O=C1CCCc2cc(-c3csc(CCN4CCOC4=O)n3)ccc2N1 | 2.984 |
| Cc1cc(CN(C)CC2CCCCC2)no1 | -1.2 |
| Cc1nc(C)n(C2CCCN(C(=O)c3nc(C)n4ccccc34)C2)n1 (configuration not stated) | -12.32 |
| COCCn1cc(-c2cc(C(=O)N3CCCC3)c3ccccn23)nc1C | -3.651 |
| CCn1ncc2c1C(COC)CN(S(=O)(=O)N(C)C)C2.O=C(O)C(F)(F)F (configuration not stated) | -1.525 |
| c1cc(-c2ccc3c(c2)C2(CCNCC2)CC3)ccn1 | -17.91 |
| CC(COc1ccccc1)NCc1nc(-c2cccnc2)no1 (configuration not stated) | -6.485 |
| COc1cccc(N2CCN(Cc3ccc4ccn(C)c4c3)CC2=O)c1 | 113.3 |
| O=C(Cn1ccc(=O)[nH]c1=O)Nc1ccccc1F | -14.53 |
| Cc1ccc(-c2nc3c([nH]2)CCNC3C(=O)O)c2cccnc12 (configuration not stated) | -6.719 |
| CC1CN(C(=O)CN(Cc2ccco2)Cc2cccs2)CCO1 (configuration not stated) | 127.8 |
| O=C(c1cscn1)N1CCCC(n2cncn2)C1 (configuration not stated) | 88.79 |
| CCc1noc(C2CCCCN2C(=O)c2ccccc2)n1 (configuration not stated) | 1.293 |
| Cn1cc(CN2C[C@@H]3CCCO[C@@H]3[C@H](N3CCCC3=O)C2)cn1.O=C(O)C(F)(F)F | -11.94 |
| O=C(NCc1nc2ccccc2[nH]1)c1cc2n(n1)CCCO2 | 4.478 |
| COC(=O)[C@H](CSC)Nc1nc(C2CCCC2)nc2c1cnn2C | -6.594 |
| O=C(Cc1cccc(O)c1)N1CCCC(O)(CN2CCOCC2)CC1 (configuration not stated) | 193.2 |
| COC(=O)c1cc(OCC2CCC2)cc(C(=O)N[C@H]2CC[C@H](O)CC2)c1 | -10.19 |
| NC(=O)C1CCN(CCc2ccc(NCc3ccsc3)cc2)CC1 | -14.27 |
